Reference: PubChem BioAssay (EPA / NIEHS)
Calls of active or inactive are those of the source. Rule for the calls: active = hit-call score of the fitted dose curve at least 0.9, where 1 is the maximum; inactive = score below 0.9.

assay: ATG_TCF_b_cat_CIS: Attagene CIS-FACTORIAL HepG2 Assay for human T-Cell-Factor with beta-catenin (TCF/b-cat) (AID 2282965); settings: HepG2 TCF/beta-catenin cis-reporter transcription, actives raise or lower the signal
Method in brief: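 Endogenous TCF/LEF activity read as reporter transcript level via RT-PCR and capillary electrophoresis fluorescence in transfected HepG2, 24 h exposure; gain or loss of signal fitted against DMSO controls.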

SMILES | outcome | AC50
O=C(O)C(F)(F)OC(F)(F)C(F)(F)OC(F)(F)C(=O)O | inactive | 
N#Cc1cc([N+](=O)[O-])ccc1N | inactive | 
COP(=O)(O)OC | inactive | 
CCOS(=O)(=O)OCC | inactive | 
Nc1cc2c3c(c1)C(c1ccccc1)=N[C@@H](NC(=O)c1cccnc1)C(=O)N3CC2 | inactive | 
Oc1ccc(I)cc1 | inactive | 
C/C(=N\NC(=O)Nc1cc(F)cc(F)c1)c1ncccc1C(=O)O | inactive | 
CCOP(=S)(OCC)SCSCC | inactive | 
OCC(F)(F)OC(F)(F)C(F)(F)OC(F)(F)C(F)(F)OC(F)(F)CO |  | 9.92 µM (active)
[N-]=[N+]=[N-] | inactive | 
O=S1(=O)OCC2C(CO1)C1(Cl)C(Cl)=C(Cl)C2(Cl)C1(Cl)Cl (stereo not drawn) |  | 11.6 µM (active)
Oc1ccccc1Br | inactive | 
FC(F)(F)C(F)(C(F)(F)F)C(F)(F)C(F)(F)CC1CO1 (stereo not drawn) | inactive | 
C=CC(=O)OCC(CC)(COC(=O)C=C)COC(=O)C=C | inactive | 
CC1(C)CN=C(NN=C(/C=C/c2ccc(C(F)(F)F)cc2)/C=C/c2ccc(C(F)(F)F)cc2)NC1 |  | 19.4 µM (active)
CCOP(=S)(OCC)SCn1nnc2ccccc2c1=O | inactive | 
O=C(O)C=CC(F)(C(F)(F)F)C(F)(F)F | inactive | 
O=C(O)C(F)(OC(F)(F)C(F)(F)C(F)(F)F)C(F)(F)F (stereo not drawn) | inactive | 
CC1=C(C(=O)Nc2ccccc2)S(=O)(=O)CCO1 | inactive | 
O=P1(N(CCCl)CCCl)NCCCO1 (stereo not drawn) | inactive | 

SMILES | outcome | AC50
OCC1CO1 (stereo not drawn) | inactive | 
Nc1ccc(Cl)cc1 | inactive | 
CNC(=O)Oc1ccc(N(C)C)c(C)c1 | inactive | 
Nc1ccc(Sc2ccc(N)cc2)cc1 | inactive | 
c1ccc2c(c1)sc1ccccc12 | inactive | 
CC(O)C#N (stereo not drawn) | inactive | 
OCC(F)(F)OC(F)(F)C(F)(F)OC(F)(F)CO | inactive | 
CCCCN(CCCC)N=O | inactive | 
CC(O)C(F)(F)C(F)(F)F (stereo not drawn) | inactive | 
CCN(CC)c1ccccc1 | inactive | 
O=C(O)C(F)(F)C(F)(F)C(=O)O | inactive | 
CCCCc1ccccc1 | inactive | 
N#Cc1c(-c2ccc(Cl)cc2)[nH]c(C(F)(F)F)c1Br | inactive | 
O=[N+]([O-])c1ccccc1 | inactive | 
CCOC(=O)c1ccccc1C(=O)OCC | inactive | 
c1nc[nH]n1 | inactive | 
CCC(C)(C)c1ccc(O)cc1 | inactive | 
c1cc2c3c(cccc3c1)CC2 | inactive | 
O=C(O)C(Cl)Cl | inactive | 

assay: ATG_TAL_CIS: Attagene CIS-FACTORIAL HepG2 Assay for human TAL Basal Promoter (AID 2282966); settings: HepG2 Attagene cis-factorial TAL promoter reporter; actives raise or lower the signal;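 note: background control endpoint measuring basal TAL promoter reporter mRNA not a specific factor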
Method in brief: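 Background-control endpoint: basal TAL promoter reporter transcripts in transiently transfected HepG2, measured 24 h after dosing. Read-out by RT-PCR with fluorescent primer extension and capillary electrophoresis; gain or loss of signal fitted relative to DMSO.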

SMILES | outcome | AC50
O=C(O)C(F)(F)OC(F)(F)C(F)(F)OC(F)(F)C(=O)O | inactive | 
N#Cc1cc([N+](=O)[O-])ccc1N | inactive | 
COP(=O)(O)OC | inactive | 
CCOS(=O)(=O)OCC | inactive | 
Nc1cc2c3c(c1)C(c1ccccc1)=N[C@@H](NC(=O)c1cccnc1)C(=O)N3CC2 | inactive | 
Oc1ccc(I)cc1 | inactive | 
C/C(=N\NC(=O)Nc1cc(F)cc(F)c1)c1ncccc1C(=O)O | inactive | 
CCOP(=S)(OCC)SCSCC | inactive | 
OCC(F)(F)OC(F)(F)C(F)(F)OC(F)(F)C(F)(F)OC(F)(F)CO | inactive | 
[N-]=[N+]=[N-] | inactive | 
O=S1(=O)OCC2C(CO1)C1(Cl)C(Cl)=C(Cl)C2(Cl)C1(Cl)Cl (stereo not drawn) | inactive | 
Oc1ccccc1Br | inactive | 
FC(F)(F)C(F)(C(F)(F)F)C(F)(F)C(F)(F)CC1CO1 (stereo not drawn) | inactive | 
C=CC(=O)OCC(CC)(COC(=O)C=C)COC(=O)C=C | inactive | 
CC1(C)CN=C(NN=C(/C=C/c2ccc(C(F)(F)F)cc2)/C=C/c2ccc(C(F)(F)F)cc2)NC1 |  | 4.22 µM (active)
CCOP(=S)(OCC)SCn1nnc2ccccc2c1=O | inactive | 
O=C(O)C=CC(F)(C(F)(F)F)C(F)(F)F | inactive | 
O=C(O)C(F)(OC(F)(F)C(F)(F)C(F)(F)F)C(F)(F)F (stereo not drawn) | inactive | 
CC1=C(C(=O)Nc2ccccc2)S(=O)(=O)CCO1 | inactive | 
O=P1(N(CCCl)CCCl)NCCCO1 (stereo not drawn) | inactive | 

SMILES | outcome | AC50
OCC1CO1 (stereo not drawn) | inactive | 
Nc1ccc(Cl)cc1 | inactive | 
CNC(=O)Oc1ccc(N(C)C)c(C)c1 | inactive | 
Nc1ccc(Sc2ccc(N)cc2)cc1 | inactive | 
c1ccc2c(c1)sc1ccccc12 | inactive | 
CC(O)C#N (stereo not drawn) | inactive | 
OCC(F)(F)OC(F)(F)C(F)(F)OC(F)(F)CO | inactive | 
CCCCN(CCCC)N=O | inactive | 
CC(O)C(F)(F)C(F)(F)F (stereo not drawn) | inactive | 
CCN(CC)c1ccccc1 | inactive | 
O=C(O)C(F)(F)C(F)(F)C(=O)O | inactive | 
CCCCc1ccccc1 | inactive | 
N#Cc1c(-c2ccc(Cl)cc2)[nH]c(C(F)(F)F)c1Br | inactive | 
O=[N+]([O-])c1ccccc1 | inactive | 
CCOC(=O)c1ccccc1C(=O)OCC | inactive | 
c1nc[nH]n1 | inactive | 
CCC(C)(C)c1ccc(O)cc1 | inactive | 
c1cc2c3c(cccc3c1)CC2 | inactive | 
O=C(O)C(Cl)Cl | inactive | 
